Measured values from the supplement of paper PMC6555819.

Tests used:
Assay in all cases: PBM binding z-score (relative to random genomic background probes); higher = stronger binding; sequences stand for … in GC…GCGATTGACAGCGTAGAATGAAGG
[1] = tested on: FXR:RXRa (NR concentration 270 nM, RXRa partner concentration 90 nM)
Procedure, shortened: (§1)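 Custom Agilent 4×180K protein-binding microarrays carried double-stranded probes, each with a 34-nt variable region. These regions held direct-repeat seeds, single-nucleotide variants, half-site ablations and random human genomic background sequences. Ligand-free nuclear receptor dimers were incubated on the arrays for 1 h, antibodies against each partner (one per run) detected binding, and scanned fluorescence was regression-normalized. Binding z-scores take the random background probes as reference.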

[2] = tested on: LXRa:RXRa (NR concentration 270 nM, RXRa partner concentration 90 nM)
Procedure, shortened: as §1

[3] = tested on: LXRa homodimer (NR concentration 270 nM)
Procedure, shortened: as §1

[4] = tested on: LXRb:RXRa (NR concentration 270 nM, RXRa partner concentration 90 nM)
Procedure, shortened: as §1

[5] = tested on: LXRb homodimer (NR concentration 270 nM)
Procedure, shortened: as §1

[6] = tested on: PPARa:RXRa (NR concentration 270 nM, RXRa partner concentration 90 nM)
Procedure, shortened: as §1

[7] = tested on: PPARg:RXRa (NR concentration 180 nM, RXRa partner concentration 90 nM)
Procedure, shortened: as §1

[8] = tested on: PPARg:RXRa 270nM:90nM, anti-RXR (NR concentration 270 nM, RXRa partner concentration 90 nM)
Procedure, shortened: as §1

[9] = tested on: PPARg:RXRa 30nM:10nM, anti-RXR (NR concentration 30 nM, RXRa partner concentration 10 nM)
Procedure, shortened: as §1

[10] = tested on: PPARg:RXRa 90nM:30nM, anti-RXR (NR concentration 90 nM, RXRa partner concentration 30 nM)
Procedure, shortened: as §1

Sequence | PBM binding z-score [1] | PBM binding z-score [2] | PBM binding z-score [3] | PBM binding z-score [4] | PBM binding z-score [5] | PBM binding z-score [6] | PBM binding z-score [7] | PBM binding z-score [8] | PBM binding z-score [9] | PBM binding z-score [10]
TCGAGTAGGTTAGTCGGGGCATTCAGCCAACATA | -0.132 | -0.201 | -0.628 | 0.294 | -0.855 | 0.44 | -0.224 | 0.553 | 0.435 | 0.377
AGTCAAAGTTCACTAGGAAACGTAAGATTCAGCT | 5.38 | 5.47 | 2.41 | 2.89 | 0.822 | 4.1 | 5.8 | 6.01 | 2.93 | 5.11
ATACCAAGGTGATCGTGAGGTCGTTGACACTAAC | 2.81 | 1.92 | 0.798 | 1.38 | -0.392 | 1.59 | 0.583 | 0.586 | 0.0332 | 0.0166
TCAAATAGGTAAACAGGTGAAAGTCCGTAAGTTA | 0.954 | 0.935 | 0.164 | 0.968 | -0.112 | 2.28 | 2.64 | 3.76 | 4.64 | 4.28
ATCGAAAGGTCGAGGTGAGTAAAGAGAAAGGGAA | 4.14 | 3.26 | 0.0324 | 2.59 | 0.664 | 4.57 | 3.27 | 3.83 | 1.09 | 2.5
CAGCTTAGGTCAGGGCCAGTATAGGAGGAACGTT | 2.21 | 1.3 | -0.0157 | 0.814 | -0.56 | 2.17 | 0.606 | 0.732 | -0.0225 | 0.447
ATCTCTAGGTAGAAGTTCAGTGAATCCCGAGGAT | 0.0471 | 0.223 | 0.0969 | 0.0752 | 0.257 | 2.6 | 4.33 | 5.62 | 4.14 | 5.52
TAGCCTAGGTCATGGGCCAGTATACCACGCGAAC | 4.32 | 3.28 | 0.195 | 2.24 | -0.333 | 4.04 | 3.78 | 3.66 | 0.829 | 2.59
TACCCTAGGTCAGATCGGGCCAGTATACGCTATA | 2.3 | 4.7 | 5.49 | 2.57 | 2.46 | 1.98 | 1.12 | 1.34 | 0.45 | 1.33
CCTCGGAGGACAACAGGAGGTTAGAGCTGCCAGA | -0.155 | -0.0847 | -0.064 | -0.556 | -0.957 | -0.226 | 0.177 | -0.821 | -0.597 | -0.982
CCGACTGGGGCAAGGTTCCCATAACGCACAGCCA | -0.116 | -0.36 | -0.312 | -0.226 | -1.24 | 1.17 | 3.1 | 3.89 | 2.1 | 3.38
TTACCAAGGTGGAAGGTCGTTGATGCACGCCTTG | 0.529 | 0.656 | -0.194 | 0.41 | -0.809 | 2.03 | 2.43 | 4.41 | 1.94 | 4.21
CTCGAAAGGTCGTGTTCAGGTGAGTATACCAAAC | 4.67 | 3.64 | 0.232 | 3.31 | 0.113 | 4.76 | 2.42 | 3.38 | 0.878 | 2.07
GCTCGCAGGCCATTTGGGTCACTCAATGACGGGC | 0.079 | 0.0243 | -0.668 | 0.0952 | -1.06 | 1.29 | 0.381 | 0.415 | -0.625 | -0.441
CTCGAAAGGTCGGTTGAGGCGAGTATACGGATAA | 1.49 | 1.17 | -0.238 | 0.925 | -0.22 | 2.11 | 0.256 | 0.752 | -0.191 | 0.269
TAGCCTAGGTCATTCAGGGGCCAGTACAGAAAGC | 4.86 | 4.11 | 0.86 | 3.16 | 0.986 | 3.6 | 2.29 | 2.39 | 0.132 | 1.25
GGAACGAGGGCAGAGTTGATAGCATCTGTCGACG | -0.283 | -0.148 | -0.653 | -0.244 | -0.788 | 2.39 | 4.04 | 5.15 | 3.38 | 4.85
ATCTCTAGGTAACCAAGTTCAGTTAATGCCGAAC | 0.988 | 1.26 | 1.38 | 1.11 | 0.875 | 1.31 | 0.806 | 1.1 | 0.448 | 0.659
GCATATAGGTAATACACGGTGAAAGTCCGATTGT | 0.145 | 0.988 | 0.163 | -0.0915 | -0.496 | 0.9 | 0.912 | 0.806 | 0.349 | 0.684
TCTTGTAGATCAGCAGTTTAAGAAAGCTGGCCAA | 0.068 | -0.0226 | -0.271 | 0.182 | -0.0391 | 0.33 | -0.762 | 1.27 | 2.68 | 2.09
GCTCGGAGGACAAGGTCAAAGCTTTGTCCGTAGA | 4.6 | 3.98 | 0.466 | 3.14 | 0.0189 | 4.19 | 2.56 | 3.57 | 0.553 | 2.47
CCGACTGGGGCAGAAAGGTTACCCTACCATCCGG | 0.191 | 0.465 | -0.126 | 0.448 | -1.02 | 1.5 | 1.17 | 2.33 | 0.336 | 1.78
GATACATGGTCAGCTAGAGGCCAGAGTATGGAAA | -0.242 | -0.822 | -0.541 | -0.77 | -1.11 | -0.488 | 0.533 | -0.14 | -0.161 | -0.183
AGAATAAGGTTATTAAGATCAGGGAATTGCGGTC | 1.43 | 1.6 | 0.352 | 1.32 | -0.02 | 2.42 | 1.12 | 1.67 | 0.45 | 1.38
